In the supplement of paper PMC12636033:
± gives the standard deviation of the averaged measurements. Over roughly 33,000 sequences, “E-score (rank enrichment, -0.5 to 0.5)” has its median near -0.0075; the highest 2% begin near 0.23. Many of the other results were omitted from the sample, so the highest values are more common in it than they were.

What follows are sequences tested on WT Max(13-93) synthetic (M65Nle) (assay: PBM 8-mer E-score (E-score (rank enrichment, -0.5 to 0.5)); higher = stronger preferential binding).
Protocol: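 Protein binding microarray (universal PBM chip covering all 10-mers in fixed probe flanks) with chemically synthesized human Max(13-93) bHLH-LZ analogs (not full-length Max) bearing noncanonical residues (hArg, Tha, Aib, Nle at 65) and aromatic Cys staples. Read-out per 8-mer (and its reverse complement): E-score (rank-based enrichment, -0.5 to 0.5) and Z-score of median probe intensity.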

| Sequence | PBM 8-mer E-score |
| --- | --- |
| AACGTACG | 0.157 ± 0.067 |
| GCGCTCAC | -0.00351 ± 0.038 |
| ACCTCAAG | 0.0864 ± 0.0059 |
| AGGATCTG | -0.1 ± 0.11 |
| AAAATTTT | 0.273 ± 0.034 |
| GCAATGTA | 0.0841 ± 0.011 |
| CTTTCTAC | 0.317 ± 0.053 |
| CTATTATA | 0.0186 ± 0.0034 |
| CCAAGCAC | 0.139 ± 0.07 |
| AAAACAAC | -0.0511 ± 0.034 |
| CGTACACC | 0.0276 ± 0.012 |
| ATGTGTAC | 0.184 ± 0.011 |
| CCGCGTAA | -0.0539 ± 0.056 |
| CATCGTGG | -0.0807 ± 0.055 |
| ACGGCGGC | -0.238 ± 0.059 |
| AACCAAGA | 0.113 ± 0.036 |
| CCGTGAGC | -0.142 ± 0.048 |
| ATGACCTC | 0.0149 ± 0.085 |
| AGCCGAGG | -0.103 ± 0.058 |
| GCGGCCTA | -0.209 ± 0.12 |
| AGGTCTTG | -0.116 ± 0.084 |
| ACGCACAG | -0.0926 ± 0.096 |

| Sequence | PBM 8-mer E-score |
| --- | --- |
| CGAGCGAG | 0.0998 ± 0.018 |
| GCATAACC | -0.0331 ± 0.022 |
| AAAATATC | 0.098 ± 0.12 |
| AACGGTAC | 0.0818 ± 0.035 |
| GATTCCCA | -0.0229 ± 0.034 |
| AAACATAA | 0.244 ± 0.059 |
| GGATGCCC | -0.0856 ± 0.021 |
| AAGTTGGG | -0.0303 ± 0.066 |
| AAACATAC | 0.233 ± 0.027 |
| CAATATTA | 0.157 ± 0.12 |
| TAAATATA | 0.253 ± 0.0074 |
| AAACACAG | 0.153 ± 0.053 |
| GAAAAGGC | 0.253 ± 0.15 |
| AGATACAT | 0.245 ± 0.022 |
| GCCAATCA | 0.0501 ± 0.062 |
| CTTATGAA | 0.0318 ± 0.11 |
| CTCGGCTC | -0.235 ± 0.028 |
| CCGCAGAG | -0.0777 ± 0.023 |
| CAAACATA | 0.143 ± 0.12 |
| AATGTGTA | 0.167 ± 0.021 |
| CATATACC | -0.0092 ± 0.047 |
| ATAACCCG | -0.0972 ± 0.023 |

| Sequence | PBM 8-mer E-score |
| --- | --- |
| AGTTTCCC | -0.0461 ± 0.026 |
| ACGTGTAC | 0.354 ± 0.014 |
| ACAACACA | 0.23 ± 0.091 |
| ATGATAAG | 0.17 ± 0.054 |
| GCTATATA | 0.146 ± 0.04 |
| GGTGTGCA | -0.0425 ± 0.051 |
| CCACTTAG | 0.00666 ± 0.08 |
| ACAGCGTA | -0.0609 ± 0.029 |
| AGCGTGCA | 0.285 ± 0.03 |
| AATTTATC | 0.15 ± 0.049 |
| CTATGATA | -0.00697 ± 0.0076 |
| GACCCGAA | -0.196 ± 0.14 |
| GTTAAATA | 0.257 ± 0.1 |
| CTACATAA | 0.0655 ± 0.2 |
| AGTAGCTA | 0.178 ± 0.057 |
| ATCATGTA | 0.169 ± 0.004 |
| ATGTATTA | 0.225 ± 0.086 |
| ATATACCA | 0.153 ± 0.019 |
| AGGGAGCC | -0.227 ± 0.056 |
| AGTTCCTA | -0.0137 ± 0.1 |
| ATGCCACA | 0.00378 ± 0.092 |
| TAATGTGA | 0.233 ± 0.075 |

| Sequence | PBM 8-mer E-score |
| --- | --- |
| AACACCGG | -0.157 ± 0.029 |
| ATGAAAAA | 0.158 ± 0.13 |
| ACGTGTAA | 0.35 ± 0.019 |
| ACAGCATC | 0.0804 ± 0.099 |
| TCTTACCA | -0.0372 ± 0.041 |
| AAACTACT | 0.232 ± 0.034 |
| AAGTCCGC | -0.204 ± 0.041 |
| AGCGATAA | -0.115 ± 0.023 |
| CGCGGTTA | -0.0113 ± 0.021 |
| GCATGTAA | 0.239 ± 0.0044 |
| AACACATT | 0.13 ± 0.017 |
| AGATGTGG | 0.0747 ± 0.083 |
| GACGAATA | 0.17 ± 0.011 |
| CACTACAG | -0.123 ± 0.011 |
| AAGATATA | 0.253 ± 0.046 |
| GGTTTCAA | 0.077 ± 0.0057 |
| GACAATTA | -0.0274 ± 0.019 |
| CCAATTCG | 0.00099 ± 0.067 |
| GTGGACAA | 0.236 ± 0.0099 |
| GATGCGTA | 0.0564 ± 0.052 |
